Laboratory results: PubChem BioAssay AID1159580 (chemical genetic matrix, 2015)
Values joined by “and” are separate entries in the source; they are usually repeats but may differ in a detail not shown here. Equal entries are not always repeated. Among all 5,500 compounds or so, about 2,000 (36%) were called active. Inconclusive results (about 18%) are left out. Cut-off read from the data, not from the text of the source: active = normalized growth mostly below about 0.91 (no sharp cut-off); inconclusive = no clear call, values can overlap the other calls; inactive = mostly above about 0.92. This is one part of the list.

Assay: chemical genetic growth profiling, strain panel (AID 1159580);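 note: tested at 20 µM; growth read once vehicle control cultures reached saturation at 30 °C; 1 = growth at the plate median or of vehicle wells; lower values mean less growth of the strain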
Settings: S. cerevisiae deletion strains, growth OD

Measured: normalized growth

CC(=O)Oc1ccc(C(c2ccc(OC(C)=O)cc2)c2ccccn2)cc1
inactive: locus YAL021C, strain ccr4, stronger effect = lower value 1.02 | locus YAL026C, strain drs2, stronger effect = lower value 1.02 | locus YAL030W, strain snc1, stronger effect = lower value 1.01 | locus YBL061C, strain skt5, stronger effect = lower value 1.01 | locus YBR009C, strain hhf1, stronger effect = lower value 1.04 | locus YBR021W, strain FUR4, stronger effect = lower value 0.998 | locus YBR023C, strain chs3, stronger effect = lower value 1.02 | locus YBR171W, strain sec66, stronger effect = lower value 1.02 | locus YBR229C, strain ROT2, stronger effect = lower value 0.969 | locus YBR231C, strain swc5, stronger effect = lower value 0.997 | locus YBR279W, strain paf1, stronger effect = lower value 1.01 | locus YCL011C, strain gbp2, stronger effect = lower value 1.02 | locus YCL016C, strain dcc1, stronger effect = lower value 1.02 | locus YCL029C, strain bik1, stronger effect = lower value 0.988 | locus YCL069W, strain vba3, stronger effect = lower value 1.01 | locus YCR088W, strain abp1, stronger effect = lower value 1.02 | locus YDL005C, strain med2, stronger effect = lower value 1.01 | locus YDL035C, strain GPR1, stronger effect = lower value 1.03 | locus YDL040C, strain nat1, stronger effect = lower value 1.01 | locus YDL074C, strain BRE1, stronger effect = lower value 0.995 | locus YDL101C, strain DUN1, stronger effect = lower value 0.974 | locus YDL185W, strain tfp1, stronger effect = lower value 0.993 | locus YDL192W, strain arf1, stronger effect = lower value 0.984 | locus YDR001C, strain nth1, stronger effect = lower value 1.02 | locus YDR069C, strain doa4, stronger effect = lower value 1.01 | locus YDR101C, strain arx1, stronger effect = lower value 0.996 | locus YDR137W, strain rgp1, stronger effect = lower value 1.02 | locus YDR150W, strain NUM1, stronger effect = lower value 0.99 | locus YDR159W, strain sac3, stronger effect = lower value 0.993 | locus YDR162C, strain NBP2, stronger effect = lower value 1.03 | locus YDR195W, strain ref2 0.985 | locus YDR297W, strain sur2, stronger effect = lower value 1.02 | locus YDR318W, strain mcm21, stronger effect = lower value 0.994 | locus YDR334W, strain swr1, stronger effect = lower value 1.02 | locus YDR335W, strain msn5, stronger effect = lower value 1.02 | locus YDR388W, stronger effect = lower value 0.987 | locus YDR392W, strain spt3, stronger effect = lower value 1.03 | locus YDR502C, strain sam2, stronger effect = lower value 0.999 | locus YEL003W, strain gim4, stronger effect = lower value 1.02 | locus YEL037C, strain rad23, stronger effect = lower value 1.02 | locus YEL061C, strain CIN8 (second series), stronger effect = lower value 1.01 | locus YEL061C, strain CIN8, stronger effect = lower value 0.99 | locus YER015W, strain faa2, stronger effect = lower value 1.01 | locus YER016W, strain bim1, stronger effect = lower value 1.03 | locus YER110C, stronger effect = lower value 0.977 | locus YER111C, strain swi4, stronger effect = lower value 1.01 | locus YER155C, strain BEM2 (second series), stronger effect = lower value 1.03 | locus YER155C, strain BEM2, stronger effect = lower value 0.983 | locus YER167W, strain BCK2, stronger effect = lower value 1 | locus YFR010W, strain ubp6, stronger effect = lower value 0.996 | locus YGL078C, strain dbp3, stronger effect = lower value 0.991 | locus YGL086W, strain mad1, stronger effect = lower value 0.982 | locus YGL167C, strain pmr1, stronger effect = lower value 1.03 | locus YGL173C, strain kem1, stronger effect = lower value 1.02 | locus YGL227W, strain vid30, stronger effect = lower value 1.01 | locus YGL240W, strain doc1, stronger effect = lower value 1 | locus YGL248W, strain PDE1, stronger effect = lower value 0.966 | locus YGL253W, strain hxk2, stronger effect = lower value 1.03 | locus YGR135W, strain pre9, stronger effect = lower value 0.996 | locus YGR229C, strain SMI1, stronger effect = lower value 1.01 | locus YGR252W, strain gcn5, stronger effect = lower value 0.961 | locus YHR013C, strain ard1, stronger effect = lower value 1.06 | locus YHR027C, strain rpn1, stronger effect = lower value 1.02 | locus YHR030C, strain SLT2, stronger effect = lower value 0.99 and 1.02 | locus YHR079C, strain IRE1 (second series), stronger effect = lower value 0.993 | locus YHR079C, strain IRE1, stronger effect = lower value 0.983 | locus YHR094C, strain hxt1, stronger effect = lower value 0.989 | locus YHR129C, strain ARP1, stronger effect = lower value 0.989 | locus YHR142W, strain chs7, stronger effect = lower value 1.01 | locus YHR200W, strain rpn10, stronger effect = lower value 0.984 | locus YIL066C, strain RNR3, stronger effect = lower value 1.02 | locus YIL073C, strain SPO22, stronger effect = lower value 1.01 | locus YIL125W, strain kgd1, stronger effect = lower value 0.985 | locus YIR030C, strain dcg1, stronger effect = lower value 0.999 | locus YJL092W, strain hpr5, stronger effect = lower value 1.01 | locus YJL095W, strain BCK1 (second series), stronger effect = lower value 1.03 | locus YJL095W, strain BCK1, stronger effect = lower value 0.975 and 1 | locus YJL115W, strain asf1, stronger effect = lower value 1.01 | locus YJL129C, strain trk1, stronger effect = lower value 1.03 | locus YJL134W, strain LCB3, stronger effect = lower value 0.987 | locus YJL154C, strain vps35, stronger effect = lower value 1.01 | locus YJL164C, strain tpk1, stronger effect = lower value 1.02 | locus YJL166W, strain qcr8, stronger effect = lower value 1 | locus YJL168C, strain set2, stronger effect = lower value 0.985 | locus YJL187C, strain SWE1 (second series), stronger effect = lower value 0.967 | locus YJR043C, strain POL32, stronger effect = lower value 1.02 | locus YJR066W, strain TOR1, stronger effect = lower value 0.976
